# Reference: PMC11006913
# Changes are numbered by the printed parent chain.
# Key:
# Test in all cases: PBM; 200 nM protein, PBS
# Details in all cases: dsDNA, one strand shown
# PAX4 [1] = target: T1, PAX4 (Homo sapiens, UniProt O43316 9-242, R200K)
# T1 sequence: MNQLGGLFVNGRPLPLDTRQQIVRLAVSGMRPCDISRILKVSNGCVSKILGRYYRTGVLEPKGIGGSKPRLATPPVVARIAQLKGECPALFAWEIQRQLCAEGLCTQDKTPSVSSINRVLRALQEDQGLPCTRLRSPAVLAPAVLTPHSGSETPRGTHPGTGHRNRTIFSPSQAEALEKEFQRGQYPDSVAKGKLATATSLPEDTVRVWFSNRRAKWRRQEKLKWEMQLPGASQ
# PAX4 [2] = target: T2, PAX4 (Homo sapiens, UniProt O43316 9-242)
# T2 sequence: T1 sequence with K192R
# PAX4 [3] = target: T3, PAX4 (Homo sapiens, UniProt O43316 9-242, R200Q)
# T3 sequence: T1 sequence with K192Q
# PAX4 [4] = target: T4, PAX4 (Homo sapiens, UniProt O43316 9-242, F177V)
# T4 sequence: T1 sequence with F169V, K192R
# PAX4 [5] = target: T5, PAX4 (Homo sapiens, UniProt O43316 9-242, F177Y)
# T5 sequence: T1 sequence with F169Y, K192R
# PAX4 [6] = target: T6, PAX4 (Homo sapiens, UniProt O43316 9-242, R227W)
# T6 sequence: T1 sequence with K192R, R219W
# PROP1 [7] = target: PROP1 (Homo sapiens, UniProt O75360 56-141)
# Chain of PROP1 (Homo sapiens, UniProt O75360 56-141) (O75360 56-141): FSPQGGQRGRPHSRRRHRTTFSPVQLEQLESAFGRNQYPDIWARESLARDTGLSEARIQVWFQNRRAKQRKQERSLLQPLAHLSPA
# PROP1 [8] = target: PROP1 (Homo sapiens, UniProt O75360 56-141, R99H)
# Chain of PROP1 (Homo sapiens, UniProt O75360 56-141, R99H) (O75360 56-141 R99H): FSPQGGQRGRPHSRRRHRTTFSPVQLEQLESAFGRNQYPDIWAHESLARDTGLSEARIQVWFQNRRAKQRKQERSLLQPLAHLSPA
# PROP1 [9] = target: PROP1 (Homo sapiens, UniProt O75360 56-141, F88S)
# Chain of PROP1 (Homo sapiens, UniProt O75360 56-141, F88S) (O75360 56-141 F88S): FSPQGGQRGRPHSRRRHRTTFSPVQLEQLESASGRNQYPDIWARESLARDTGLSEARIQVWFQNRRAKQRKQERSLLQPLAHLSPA
# VAX1 [10] = target: VAX1 (Homo sapiens, UniProt Q5SQQ9 86-172)
# Chain of VAX1 (Homo sapiens, UniProt Q5SQQ9 86-172) (Q5SQQ9 86-172): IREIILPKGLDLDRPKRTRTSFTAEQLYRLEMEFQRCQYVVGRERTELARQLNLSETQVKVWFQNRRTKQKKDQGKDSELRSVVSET
# VAX1 [11] = target: VAX1 (Homo sapiens, UniProt Q5SQQ9 86-172, T142I)
# Chain of VAX1 (Homo sapiens, UniProt Q5SQQ9 86-172, T142I) (Q5SQQ9 86-172 T142I): as the sequence (Q5SQQ9 86-172) above, with T57I counted along it
# VAX1 [12] = target: VAX1 (Homo sapiens, UniProt Q5SQQ9 86-172, K157R)
# Chain of VAX1 (Homo sapiens, UniProt Q5SQQ9 86-172, K157R) (Q5SQQ9 86-172 K157R): as the sequence (Q5SQQ9 86-172) above, with K72R counted along it
Sequence,binding signal (PAX4 [1]),binding signal (PAX4 [2]),binding signal (PAX4 [3]),binding signal (PAX4 [4]),binding signal (PAX4 [5]),binding signal (PAX4 [6]),binding signal (PROP1 [7]),binding signal (PROP1 [8]),binding signal (PROP1 [9]),binding signal (VAX1 [10]),binding signal (VAX1 [11]),binding signal (VAX1 [12])
ATTTAGAG,"10.6 upbm affinity estimate (log intensity, higher = more binding, comparable within an allelic series)","10.7 upbm affinity estimate (log intensity, higher = more binding, comparable within an allelic series)","10.6 upbm affinity estimate (log intensity, higher = more binding, comparable within an allelic series)","10.1 upbm affinity estimate (log intensity, higher = more binding, comparable within an allelic series)","10.2 upbm affinity estimate (log intensity, higher = more binding, comparable within an allelic series)","10.2 upbm affinity estimate (log intensity, higher = more binding, comparable within an allelic series)",,,,,,
CAGCCGGG,"9.16 upbm affinity estimate (log intensity, higher = more binding, comparable within an allelic series)","9.21 upbm affinity estimate (log intensity, higher = more binding, comparable within an allelic series)","9.22 upbm affinity estimate (log intensity, higher = more binding, comparable within an allelic series)","9.02 upbm affinity estimate (log intensity, higher = more binding, comparable within an allelic series)","9.05 upbm affinity estimate (log intensity, higher = more binding, comparable within an allelic series)","9.17 upbm affinity estimate (log intensity, higher = more binding, comparable within an allelic series)",,,,,,
AAGGGGGC,"9.31 upbm affinity estimate (log intensity, higher = more binding, comparable within an allelic series)","9.38 upbm affinity estimate (log intensity, higher = more binding, comparable within an allelic series)","9.38 upbm affinity estimate (log intensity, higher = more binding, comparable within an allelic series)","9.25 upbm affinity estimate (log intensity, higher = more binding, comparable within an allelic series)","9.22 upbm affinity estimate (log intensity, higher = more binding, comparable within an allelic series)","9.29 upbm affinity estimate (log intensity, higher = more binding, comparable within an allelic series)","6.71 upbm affinity estimate (log intensity, higher = more binding, comparable within an allelic series)","6.71 upbm affinity estimate (log intensity, higher = more binding, comparable within an allelic series)","6.36 upbm affinity estimate (log intensity, higher = more binding, comparable within an allelic series)",,,
CCGCGAGC,"9.36 upbm affinity estimate (log intensity, higher = more binding, comparable within an allelic series)","9.36 upbm affinity estimate (log intensity, higher = more binding, comparable within an allelic series)","9.27 upbm affinity estimate (log intensity, higher = more binding, comparable within an allelic series)","9.16 upbm affinity estimate (log intensity, higher = more binding, comparable within an allelic series)","9.2 upbm affinity estimate (log intensity, higher = more binding, comparable within an allelic series)","9.31 upbm affinity estimate (log intensity, higher = more binding, comparable within an allelic series)",,,,,,
GGAAGCCC,"9.27 upbm affinity estimate (log intensity, higher = more binding, comparable within an allelic series)","9.25 upbm affinity estimate (log intensity, higher = more binding, comparable within an allelic series)","9.38 upbm affinity estimate (log intensity, higher = more binding, comparable within an allelic series)","9.32 upbm affinity estimate (log intensity, higher = more binding, comparable within an allelic series)","9.3 upbm affinity estimate (log intensity, higher = more binding, comparable within an allelic series)","9.35 upbm affinity estimate (log intensity, higher = more binding, comparable within an allelic series)",,,,,,
AGGCCGCC,"9.08 upbm affinity estimate (log intensity, higher = more binding, comparable within an allelic series)","9.11 upbm affinity estimate (log intensity, higher = more binding, comparable within an allelic series)","9.15 upbm affinity estimate (log intensity, higher = more binding, comparable within an allelic series)","9.15 upbm affinity estimate (log intensity, higher = more binding, comparable within an allelic series)","9.1 upbm affinity estimate (log intensity, higher = more binding, comparable within an allelic series)","9.22 upbm affinity estimate (log intensity, higher = more binding, comparable within an allelic series)",,,,,,
ACCGAGCC,"9.37 upbm affinity estimate (log intensity, higher = more binding, comparable within an allelic series)","9.52 upbm affinity estimate (log intensity, higher = more binding, comparable within an allelic series)","9.41 upbm affinity estimate (log intensity, higher = more binding, comparable within an allelic series)","9.22 upbm affinity estimate (log intensity, higher = more binding, comparable within an allelic series)","9.25 upbm affinity estimate (log intensity, higher = more binding, comparable within an allelic series)","9.41 upbm affinity estimate (log intensity, higher = more binding, comparable within an allelic series)","6.86 upbm affinity estimate (log intensity, higher = more binding, comparable within an allelic series)","6.94 upbm affinity estimate (log intensity, higher = more binding, comparable within an allelic series)","6.77 upbm affinity estimate (log intensity, higher = more binding, comparable within an allelic series)",,,
GAAGCTTC,"9.21 upbm affinity estimate (log intensity, higher = more binding, comparable within an allelic series)","9.26 upbm affinity estimate (log intensity, higher = more binding, comparable within an allelic series)","9.45 upbm affinity estimate (log intensity, higher = more binding, comparable within an allelic series)","9.5 upbm affinity estimate (log intensity, higher = more binding, comparable within an allelic series)","9.42 upbm affinity estimate (log intensity, higher = more binding, comparable within an allelic series)","9.35 upbm affinity estimate (log intensity, higher = more binding, comparable within an allelic series)",,,,"6.86 upbm affinity estimate (log intensity, higher = more binding, comparable within an allelic series)","7.04 upbm affinity estimate (log intensity, higher = more binding, comparable within an allelic series)","6.85 upbm affinity estimate (log intensity, higher = more binding, comparable within an allelic series)"
CCTTCCCC,"9.18 upbm affinity estimate (log intensity, higher = more binding, comparable within an allelic series)","9.26 upbm affinity estimate (log intensity, higher = more binding, comparable within an allelic series)","9.24 upbm affinity estimate (log intensity, higher = more binding, comparable within an allelic series)","9.11 upbm affinity estimate (log intensity, higher = more binding, comparable within an allelic series)","9.14 upbm affinity estimate (log intensity, higher = more binding, comparable within an allelic series)","9.24 upbm affinity estimate (log intensity, higher = more binding, comparable within an allelic series)",,,,,,
ACCGGGGC,"9.07 upbm affinity estimate (log intensity, higher = more binding, comparable within an allelic series)","9.11 upbm affinity estimate (log intensity, higher = more binding, comparable within an allelic series)","9.2 upbm affinity estimate (log intensity, higher = more binding, comparable within an allelic series)","9.11 upbm affinity estimate (log intensity, higher = more binding, comparable within an allelic series)","9.09 upbm affinity estimate (log intensity, higher = more binding, comparable within an allelic series)","9.2 upbm affinity estimate (log intensity, higher = more binding, comparable within an allelic series)",,,,,,
